D3 ag: qHTS of D3 Dopamine Receptor Agonist: qHTS; AID 652048, 2013; max activation, %; D3R DiscoveRx beta-arrestin cells, luminescence, 90 min; D(3) dopamine receptor (Homo sapiens), P35462; 410,000 compounds, 0.58% hits; in the data active = max activation above about 30%; note: 0% is about no effect
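Agonist mode: compounds and dopamine controls were applied to plated cells for 90 min at 37 degrees C after an overnight attachment at 1500 cells/well. Luminescent read-out followed 30 - 60 minutes at room temperature with DiscoveRx detection reagent.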
D1 agonist: Allosteric Agonists of the Human D1 Dopamine Receptor: qHTS; D(1A) dopamine receptor (Homo sapiens), P21728; HEK293 T-REx D1 cells, calcium flux, agonist mode; activation, % at 2 µM; 360,000 compounds, 1% hits; AID 504660, 2011; in the data active = activation above about 30%; note: 0% is about no effect
Target sequence (P21728 whole entry, looked up): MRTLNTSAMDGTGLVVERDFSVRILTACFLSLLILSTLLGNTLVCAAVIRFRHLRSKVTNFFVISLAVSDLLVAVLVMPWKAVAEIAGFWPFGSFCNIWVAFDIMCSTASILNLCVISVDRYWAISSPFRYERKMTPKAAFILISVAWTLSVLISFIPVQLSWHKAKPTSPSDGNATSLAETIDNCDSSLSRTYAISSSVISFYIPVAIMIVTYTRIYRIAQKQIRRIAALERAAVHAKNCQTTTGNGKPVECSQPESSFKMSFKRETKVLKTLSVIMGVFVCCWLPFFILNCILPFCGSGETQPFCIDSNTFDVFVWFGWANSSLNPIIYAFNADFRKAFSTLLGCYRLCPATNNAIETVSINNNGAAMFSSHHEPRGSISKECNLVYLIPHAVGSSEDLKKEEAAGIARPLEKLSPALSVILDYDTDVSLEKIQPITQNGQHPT
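Agonism was scored from calcium flux recorded over 180 s (1 read/s) after pintool compound addition, following a 10-cycle baseline. Cells were inducible force-coupled HEK293 TREx D1, plated overnight at 30 C and loaded with no-wash calcium dye.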
D1 PAM: Potentiators of Human D1 Dopamine Receptor: qHTS | 360,000 compounds, 0.036% hits | D(1A) dopamine receptor (Homo sapiens), P21728 | potentiation, % at 10 µM | HEK293 TREx D1 cells, calcium flux, dopamine EC20 potentiation; in the data active = potentiation above about 30%; note: 0% is about no effect
BCR signal inh: qHTS Assay to Find Inhibitors of Chronic Active B-Cell Receptor Signaling. ABC-DLBCL IkBa-CBG/CBR reporter, luminescence ratio, 4 h. Potency, µM (top dose mostly 46.1 µM), without a hit: at the highest dose activity change, negative = inhibition, usual class: inhibitors. 340,000 compounds, 0.05% hits; active = well fitted inhibition curve with a large enough effect in the signal ratio, with a control signal flat, not every such curve was filed as active; inconclusive = small, poorly fitted or top-dose-only effect, or effect the other way, or a change in a side signal; the % refers to the signal ratio;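 note: potency is the fitted concentration of half-maximal effect; plate controls were basal doxycycline-induced cells for no effect and cells given 10 µM MG132 for full effect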
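Doxycycline induced both beetle luciferases in TMD8 lymphoma cells; IKK-driven degradation limits the IkappaBalpha-fused green signal, while red luminescence normalises for cell number and nonspecific effects. Compounds tested up to 46 uM, 4 hrs.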
D1 antagonist: Antagonist of Human D 1 Dopamine Receptor: qHTS. activity change, negative = inhibition, % at 10 µM. 360,000 compounds, 3.2% hits. AID 504652, 2011. HEK293 TREx D1 cells, calcium flux, dopamine EC80; stronger effect = lower value; in the data active = activity change below about -30%; note: % is set by controls: 0 for no effect and ±100 for the full control effect
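After overnight tetracycline induction at 30 C, force-coupled D1 HEK293 cells took up a no-wash calcium dye at room temperature. Compounds were added and monitored 180 s, and the response to EC80 dopamine was then recorded.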
DRD3 antagonist: qHTS of D3 Dopamine Receptor Antagonist: qHTS; 360,000 compounds, 2.5% hits; AID 652054, 2013; D3R cells, DiscoveRx beta-arrestin luminescence, antagonist mode; stronger effect = lower value; D(3) dopamine receptor (Homo sapiens), P35462; max response, negative = inhibition, %; in the data active = max response below about -50%; inconclusive = no clear call, values can overlap the other calls; note: % is set by controls: 0 for no effect and ±100 for the full control effect
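Cells plated overnight at 1500 cells/well, then exposed to library compounds with dopamine controls for 90 minutes at 37 degrees C. DiscoveRx reagent added for 30–60 minutes at room temperature; luminescence read, quantitative HTS format.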
Numbers without * were called inactive; ? = inconclusive; nt = no result given; ! = not active in a repeat. This is a sample that favours compounds with a hit; in the whole collection about 6% have one here.

SMILES	D3 ag	D1 agonist	D1 PAM	BCR signal inh	D1 antagonist	DRD3 antagonist
Cc1cc(C)n(-c2ccc(C(=O)N3CCN(S(=O)(=O)c4ccc(Cl)cc4)CC3)cc2)n1	-2	11	nt	-9%	-22	9
CCc1ccc(NC(=O)CSc2nc(C)cc(COC)c2C#N)cc1	1	2	2	nt	-11	nt
COc1cccc(NS(=O)(=O)c2ccc3c(c2)CCCN3C(=O)C2CCC2)c1	6	8	-7	nt	-52*	nt
COc1ccc(-c2noc(CC(=O)N(C)c3cc(Cl)c(OC)cc3OC)n2)cc1	-7	1	-5	nt	-2	nt
COC(=O)c1cc(OC)c(OC)c(OC)c1NC(=O)c1ccc(S(=O)(=O)N(C)C)cc1	-2	2	-4	-5%	0	-88*
O=C(Nc1ccc(Cl)cc1)c1csc(-c2ccccc2)n1	-7	15	-1	?	-10	2
CC(C)[C@H](NC(=O)c1ccc(Cl)c([N+](=O)[O-])c1)C(=O)NCc1ccc(Cl)cc1Cl	-6	5	-4	3%	-39*	?
COc1ccc2oc(=O)c(-c3csc(/C(C#N)=C/c4ccc(F)cc4)n3)cc2c1	2	-1	1	nt	-31*	nt
N#Cc1ccccc1NC(=O)C(=O)NCCc1csc(-c2ccc(F)cc2)n1	-13	5	0	?	-12	nt
C#CCOCCOCCOCCNc1nc(N2CCN(C(=O)CCCCCCCCCCNC(=O)Cn3cc(C[C@@H](C)O)nn3)CC2)nc(N2CCN(C(=O)CCCCCCCCCCNC(=O)[C@@H](CCC(=O)O)n3cc(CCCCCN)nn3)CC2)n1	4	32*	-1	?	5	24
COc1ncccc1C(=O)N1CCCC(C(=O)Nc2cccc(-c3ccc(F)cc3)c2)C1 (stereo not given)	1	nt	nt	nt	nt	14
Cc1ccc(-c2noc(-c3ccccc3NC(=O)C3CC(=O)N(c4ccccc4C)C3)n2)cc1 (stereo not given)	-20	14	-1	nt	-4	nt
CN1CCN(c2ccc(NC(=O)c3ccc(Br)o3)cc2)CC1	9	4	-10	-2%	-41*	-1
CC1=C(C(=O)N2CCOCC2)CC(CC(=O)NCc2ccco2)C(=O)N1Cc1ccc(C(C)(C)C)cc1 (stereo not given)	-7	nt	nt	nt	nt	-7
CC(=O)N1CCc2nc3sc(C(=O)c4ccc(F)cc4)c(N)c3c(C(F)(F)F)c2C1	1	61*	1	nt	7	nt
O=C(NC1CCCC1)c1cc2cc(Br)ccc2o1	-13	4	-15	?	-78*	-20
Cc1ccc2nc(N(Cc3cccnc3)C(=O)C3CCCCC3)sc2c1	0	3	1	-2%	nt	nt
CCc1nc2ccc(C(=O)NCc3ccc(OC)cc3)cn2c1N(CCC(C)C)CCN(C)C	-4	nt	nt	nt	nt	13
CCN(CC)S(=O)(=O)c1ccc(N=Nc2c(N)[nH]c(=O)[nH]c2=O)cc1	-17	2	2	5%	-41*	0
COc1ccccc1NC(=O)c1c(C)cc(C)nc1SCC(=O)Nc1ccc(C)c(C)c1	-4	1	1	nt	-4	nt
COC(=O)c1c(-c2cccs2)csc1NC(=O)COc1c(C)ccc(C)c1C	9	4	1	nt	7	nt
COc1ccc(C2CC(c3c(O)n(C4CCCCC4)c(=O)[nH]c3=O)=Nc3ccccc3S2)cc1 (stereo not given)	5	-2	-1	nt	4	nt
CCS(=O)(=O)N1CCN(CC2CC3C=CC2C3)CC1 (stereo not given)	-7	2	-2	10%	2	-72*
NC[C@@H]1O[C@H](O[C@H]2[C@@H](O)[C@H](O[C@@H]3[C@@H](O)[C@H](N)C[C@H](N)[C@H]3O[C@H]3O[C@H](CN)[C@@H](O)[C@H](O)[C@H]3N)O[C@@H]2CO)[C@H](N)[C@@H](O)[C@@H]1O	-2	nt	nt	nt	nt	nt
CCOC(=O)[C@@H](CCc1ccccc1)N[C@H](C)C(=O)N1[C@H](C(=O)O)C[C@@H]2CCC[C@@H]21	-20	1	-4	4%	-19	-54*
SMILES	D3 ag	D1 agonist	D1 PAM	BCR signal inh	D1 antagonist	DRD3 antagonist
CCOc1ccc(NS(=O)(=O)c2ccc(-c3cc(C)no3)s2)cc1	4	14	-4	nt	-9	nt
CSc1ccccc1-n1nnnc1SCc1ccccc1	-7	46*	-1	-1%	-6	-4
COc1ccc(CN(C)c2ccc(-c3nc(-c4ccccc4)no3)cc2[N+](=O)[O-])cc1	2	0	-2	nt	-27	nt
COc1ccc(/C=C/C(=O)c2ccc([N+](=O)[O-])o2)cc1	-28	0	-6	-25%	-9	-75*
Cn1c(-c2ccc(F)cc2)cnc1NCc1cc2c(cc1[N+](=O)[O-])OCO2	-16	24	-5	?	-77*	-8
O=C(COc1ccc(Cl)cc1)NCc1nnc(SCC(=O)Nc2ccccc2)o1	3	-1	2	-20%	0	3
O=[N+]([O-])c1ccc(C(=S)N2CCN(c3ccc(F)cc3)CC2)cc1	-4	0	4	4%	-33*	-1
CCCCCCCCn1c(=O)c(C(=O)OC)c(N)c2ccccc21	38*	13	-10	4%	-11	31
CCOC(=O)CC(N)c1ccc(OC)cc1 (stereo not given)	-1	-2	-10	8%	-69*	30
COc1cccc(CCNC(=O)c2c(O)nc3c(C)cccn3c2=O)c1	-10	0	-8	nt	-5	nt
COCCOC(=O)Cn1nnc2sc(-c3ccccc3)cc2c1=O	7	4	-1	nt	-3	nt
CCOC(=O)c1c(C)[nH]c(C)c1S(=O)(=O)N1CCCC(C(=O)Nc2ccccc2OCC)C1 (stereo not given)	-5	3	-3	nt	8	nt
O=C(CCN1CCc2ccccc2C1)Nc1ccccc1F	0	0	-6	?	5	-78*
CN(CC(=O)Nc1ccc(F)cc1)C(=O)c1cccc(S(=O)(=O)N2CCN(c3ccc(F)cc3)CC2)c1	-17	9	-2	?	-39*	-6
